Measured values from ChEMBL document CHEMBL4513216, “Probing the Open Global Health Chemical Diversity Library for Multistage-Active Starting Points for Next-Generation Antimalarials” (ACS Infect Dis, 2020).
The campaign covered roughly 69,000 compounds. About 8,600 (12%) showed an effect of 50% or more. Many of the other results were omitted from the sample, so strong results are more common in it than they were.

What follows are molecules tested on Plasmodium berghei (assay: Screen against P. berghei liver stage (PbLuc), transformed with Luciferase, at 10uM). Conditions: tested at 10 uM.
Type: functional, HepG2

Compound	INHIBITION [%]
O=C(OCc1ccccc1)N1CC[C@H]2CC(CO)O[C@@H]2C1 (stereo not given in full)	78.3
COCC(=O)NCCC(=O)N1CCN(S(=O)(=O)c2cccc(Br)c2)CC1	63.8
CCCNC(=O)COc1ccc(-c2ccccc2)nc1	-91.3
CC(=O)Nc1nc(CN2CCCCC2Cn2cncn2)cs1 (stereo not given)	0.411
CNC(=O)CC1CC2(CCNCC2)c2cc(F)ccc21 (stereo not given)	44.8
Fc1ccc(-c2nnc(CN3CCCC3Cn3cccn3)o2)cc1 (stereo not given)	11.6
OCCCNc1nc(O)c2c(n1)-c1ccccc1CC21CCCCC1	77.2
Cc1noc([C@H]2CC[C@@H]3[C@@H](CCN3S(C)(=O)=O)O2)n1	7.12
Cc1nn(C)c(Cl)c1C1CCCN1C(=O)c1ccc(N(C)C)nn1 (stereo not given)	53.8
CC(=O)N1CC(=O)N(c2cnn(C)c2)CC12CCN(Cc1cccs1)C2 (stereo not given)	6.27
Cc1cnn(CC2CCCN2Cc2cn3ccsc3n2)c1 (stereo not given)	37.9
COc1ccc(C(C)CCNC2CCN(c3ccccn3)CC2)cc1 (stereo not given)	53.4
COCCN1C(=O)[C@]2(CC[C@@H]3CN(Cc4ccccc4F)C[C@@H]32)N=C1C	14.9
COc1cccc(-c2noc(C3CCN(Cc4cccs4)C3)n2)c1 (stereo not given)	49.6
Cc1ccc(OCC(O)CN(C)CC(=O)Nc2cc(C)on2)c(C)c1 (stereo not given)	77.9
Cc1nocc1C(=O)N1CCOC2(COCCN(C(C)C)C2)C1 (stereo not given)	20.6
O=C1COc2cc(C(=O)NCc3ccc(Cl)s3)ccc2N1	16.8
Cc1cccc(C(=O)N2CCc3ncnc(C4CCOC4)c3CC2)n1 (stereo not given)	15.9
COCc1nn(CC2CC2)c2c1CN(Cc1cncn1C)CC2	-88.6
Cc1cccc(OCCCNC(=O)NC(C)c2nncn2C)c1 (stereo not given)	15.9
COCC(C)NS(=O)(=O)c1ccc(Br)cn1 (stereo not given)	56
Cc1ccc(CNc2nc(O)cc(C3CC(=O)N(C)C3)n2)cc1 (stereo not given)	-16.5
COCC(=O)N1C[C@@H](c2cccc(OC)c2)[C@@]2(CCCCC(=O)N2)C1	-4.87
O=C1CC2(CCNCC2)C(=O)N1Cc1ccc(F)cc1	16.1
OC[C@@H]1CCCN1Cc1cn(C2CCN(C3CCCC3)CC2)nn1	54.4
Cc1cccc(C)c1Nc1noc2c1CN(C(=O)c1cn(C)cn1)CC2	25.4
CNC(=O)CC1CC2(CCN(CC3CC3)CC2)Oc2ccccc21 (stereo not given)	44.5

Compound	INHIBITION [%]
Cc1noc(C)c1CNc1cccc(C(=O)N2CCCC(O)C2)c1 (stereo not given)	20.6
Cc1nn(C)c(C)c1C(=O)N1CCN(C(=O)CCC2CCCCC2)CC1	28.7
O=C(C1CCOCC1)N1CCc2ncc(CN3CCOCC3)n2CC1	-3.88
N#Cc1ccc(C(=O)N2CCCSCC2CN2CCCC2)cc1 (stereo not given)	40.8
CC(CCc1ncnn1Cc1cccc(Cl)c1)N1CCCC1 (stereo not given)	49.3
Cn1ccnc1CN1CCC2(COCCN(Cc3ccsc3)C2)C1 (stereo not given)	25.1
COCCNC(=O)c1cc(COc2cncc(Cl)c2)on1	25.8
COCCNc1c(-c2ccc(C)cc2)c(=O)c1=O	25.3
O=S(=O)(NCC1COc2ccccc2C1)N1CCCC1 (stereo not given)	-30
Cc1c(NCc2ccc(C#N)cc2)cccc1S(=O)(=O)NC1CC1	73.9
COc1ccc(CNC(C)c2ccccc2Cl)c(OC)c1OC (stereo not given)	48.3
COc1cc(CNC(C)c2cccc(Cl)c2)cc(OC)c1OC (stereo not given)	63.7
COCCN1CCC(c2nc3cc(C)ccc3[nH]2)CC1	15.5
CNC(=O)c1cc(C2CCCN2)n[nH]1 (stereo not given)	31.3
O=C(c1ccc(CN2CCCC2)cc1)N1CCCC(n2cccn2)C1 (stereo not given)	11.7
Cc1ncc(C(=O)N2CCCC2c2c(C)nn(C)c2C)s1 (stereo not given)	23.2
Cc1cc(C)nc(N2CCC(C(=O)Nc3n[nH]c(C)n3)CC2)n1	47.3
CC(NC(=O)NCCCc1n[nH]c(N)c1C#N)c1ccc(Cl)cc1 (stereo not given)	7.08
CC1CCN(c2nc3cn(-c4ccc5c(c4)OCO5)c(=O)c-3c[nH]2)CC1	23.5
CC(=O)N1CCn2c(COCc3csc(C)n3)cnc2C1C (stereo not given)	-14.8
Cc1cccc(CN2CCc3ncnc(C)c3CC2)n1	6.8
CCc1nc(CN2CCN(C(=O)c3cncnc3CC)CC2)cs1	-86.365
Cn1cc(CCNC(=O)NCc2ccc3c(c2)OCCO3)cn1	24.5
Cc1ccccc1OC1CCN(CC(=O)Nc2cn(C)nc2C)CC1	17.3
Cc1ccc(S(=O)(=O)n2ccn(C(=O)CC(C)C)c2=O)cc1	40
CCN1CCNC(=O)C12CCN(C(=O)Cc1ccsc1)CC2	-23.1
O=C(NC1CC1)c1cccc(Oc2ccc3nncn3n2)c1	-34.4

Compound	INHIBITION [%]
O=C(NCc1cccc(F)c1)NCC(O)c1cccc(F)c1 (stereo not given)	-21.5
Cc1noc(C)c1C(=O)N(C)C(C)c1ccc(S(C)(=O)=O)cc1 (stereo not given)	10.7
Oc1cccc(CN2CCN(c3nccc(CCC(F)(F)F)n3)CC2)c1	74.7
CC(C)Nc1ncnc2c1CCNCC2	43.8
CCOCCCn1c(NC(=O)c2cc(C)on2)nc2ccccc21	64.9
CCn1ccnc1CN1CCCC1c1noc(C2CC2)n1 (stereo not given)	40.9
NC1CCc2nc(-c3ccncc3)nc(Nc3cccc(F)c3)c2C1 (stereo not given)	90.35
Cc1nc(C)n(CC2CCCN2Cc2cn3ccccc3n2)n1 (stereo not given)	-17.6
Cc1noc(C)c1CS(=O)(=O)Cc1nc(C2CC2)no1	21.6
CC(C)N1CCN(C(=O)C(C)n2cncn2)CC1 (stereo not given)	19.6
Cc1cc2nc(C(C)C)cc(N(C)CC3CCCN(CCO)C3)n2n1 (stereo not given)	58.5
Cc1[nH]c(=O)[nH]c(=O)c1CN1CCCC(CCc2ccccc2)C1 (stereo not given)	-38.2
Cn1cc2ncn([C@H]3CCN(Cc4ccccc4)C3)c(=O)c2n1	-25.1
Cc1cccc(N2CCC(N3CCC4(CCCNC4=O)C3)CC2)c1C (stereo not given)	32.7
O=C(CCN1CCC(c2cc3ccccc3[nH]2)CC1)N1CCOCC1	39.7
CN(Cc1cc(Br)cs1)Cc1nnsc1Cl	46.3
O=C(N[C@@H]1CCC[C@@H](N2CCOCC2)[C@@H]1O)c1ncccn1	36.4
Cc1c(C(=O)NC2CCCC2)nnn1-c1ccccc1	-133
Cc1nccn1[C@@H]1CC[C@@H](N(C)S(=O)(=O)c2ccc(F)cc2)[C@H]1O	-0.4
O=S(=O)(c1ccc(Cl)cc1)N1CCc2nc(C3CCNCC3)ncc2C1	9.93
O=C(c1cnccn1)N1CC[C@H]2[C@H]1CCN2S(=O)(=O)C1CC1	71
CC(C)(C)c1nnc(CN2CCN(CC(O)c3ccccc3)CC2)o1 (stereo not given)	58.2
CN1CCC(N2CCCC(C(=O)N3Cc4ccccc4C3)C2)CC1 (stereo not given)	10.6
CSCC(=O)Nc1ncn(Cc2cccc(Br)c2)n1	69.3
COc1ccc(C(C)Nc2cnn(C)c(=O)c2Cl)cc1OC (stereo not given)	68.9
CCN1C(=O)CCCC12CCCN(C(=O)c1sccc1C)C2 (stereo not given)	-17.1
O=S(=O)(C1CC1)N1CCC2(CCN(Cc3nccs3)CC2)CC1	-12.1

Compound	INHIBITION [%]
Cc1ccc(C(=O)N2CCC3(CC2)CN(c2ccccn2)CCO3)cc1	49.7
CS(=O)(=O)c1cncnc1C1CCCNC1 (stereo not given)	20.4
Cc1n[nH]c(C)c1S(=O)(=O)N(C)Cc1nn(C)c(Cl)c1Cl	23.8
COc1cccc(Cc2nnc(SCCS(C)(=O)=O)o2)c1	49.1
Cn1ncc(CN2CCc3onc(-c4cccc(F)c4)c3C2)c1C1CC1	41.5
Cc1c2c(C(F)F)cc(SCC(=O)O)nc2nn1C	15.9
Cc1cccc(CN2Cc3nccn3CC(CN3CCOCC3)C2)c1 (stereo not given)	43.9
CC(C)c1nn(C)c(N2CCOCC2)c1CNCCC(=O)N(C)C	24.95
COCC(=O)N1CCC2(CC1)CC(COC)N(Cc1ccccn1)C2 (stereo not given)	26.7
Cc1nn(C)c(Cl)c1C(=O)NCC1(C(N)=O)CCOCC1	27.5
Cc1cccnc1C(Cc1ccsc1)NCc1cnc(N(C)C)nc1 (stereo not given)	-2.495
Cc1noc(C(C)C)c1C(=O)NCCCN1CCNCC1	-18
Cn1cc(N2CC3(CCN(Cc4nccn4C)C3)CC2=O)cn1 (stereo not given)	14.8
O=C(Nc1ccc(-c2nnc[nH]2)cc1)C1CCN1Cc1ccccc1 (stereo not given)	-17.3
CC[C@@H]1N(Cc2ccco2)CCC[C@]12CCC(=O)N2C	6.27
COc1cccc(CCC(=O)N2CCN(CC(C)(C)O)CC2)c1	4.3
CCn1ccnc1CN1CCN(CCOc2ccccc2C#N)CC1	14.1
CCc1noc(CN(C)Cc2cc3ccc(Cl)cc3[nH]c2=O)n1	-4.37
CNc1nc2c(c(C(=O)N3CCCC3)n1)CN(C(=O)c1cccs1)CC2	-37.9
CCCN1CCC(c2nc3ccc(-c4ccncc4)cn3n2)CC1	16.8
CN1CCN(C(=O)c2ccnc(N3CCOC(C(F)(F)F)C3)c2)CC1 (stereo not given)	-14.1
COC(=O)CC(c1cccc(OC(F)F)c1)c1oc(C)cc(=O)c1O (stereo not given)	21.5
Cc1noc(C2CCC3(CCN(C(=O)c4sccc4C)CC3)O2)n1 (stereo not given)	-54.7
COC(=O)c1ccc(NC(=O)CCNCc2ccco2)cc1	36.5
